Assay outcomes from PubChem BioAssay.
A selection: hits, their analogues and other compounds. The true share with any hit is near 4.5%.
hcDAF-12 act – activates DAF-12 receptor from parasite H. contortus; HEK293 hcDAF-12 lit1-tk-luc reporter, luminescence; 0% DMSO, 100% Δ7-dafachronic acid; activation, % at 6.8 µM; 370,000 compounds, 1.4% hits; AID 652067;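 active = activation above the mean of all tested compounds plus 3 SD, cut at about 5.5% in these data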;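 note: 100% = response to 3 µM Δ7-dafachronic acid high control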
hgDAF12 agonist – activates the H. glycines DAF-12 receptor ligand-binding domain | HEK293 GAL4-hgDAF12 UAS-luciferase reporter, agonist luminescence; normalized to butyrate control | 370,000 compounds, 1.8% hits | AID 687014 | activation, % at 6.8 µM;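 active = activation above a cutoff set at the mean of all screened compounds plus 3 SD, cut at about 10% in these data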;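 note: 0% = DMSO wells and 100% = sodium butyrate wells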
DAX1 inh-1 – inhibitors of DAX1 repression of SF-1 activated StAR promoter | AID 652010 | HEK293T StAR-luciferase reporter, SF-1/DAX-1 repression relief | 370,000 compounds, 1.1% hits | inhibition, % at 6.8 µM;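 active = inhibition above the mean over all tested compounds plus 3 SD, cut at about 3.6% in these data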;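 note: 0% = DAX-1 cells with DMSO and 100% = cells lacking DAX-1 with DMSO; higher inhibition means more luminescence from relief of DAX-1 repression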
GAA850 FXN act – frataxin GAA850 promoter activation | 360,000 compounds, 0.56% hits | HEK293 lucGAA850 FXN promoter luciferase reporter, 24 h; percent of 10 µM SAHA response | activation, % at 6 µM | AID 540364;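 active = activation above the average of all compounds screened plus 3 SD, cutoff fixed separately per campaign, cut at about 7.5% in these data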;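 note: 0% = DMSO wells and 100% = 10 µM SAHA wells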
ssDAF-12 act – S. stercoralis DAF-12 activation, primary screen | HEK293 ssDAF-12/GRIP1 lit1-tk-luc reporter, luminescence; % of 3 µM dafachronic acid response | activation, % at 6.8 µM | 370,000 compounds, 1% hits;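 active = activation above the mean over all tested compounds plus 3 SD, cut at about 0.9% in these data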;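 note: 0% = DMSO-only wells and 100% = 3 µM delta7-dafachronic acid wells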
DAX1 inh-2 – NR0B1 (DAX1) inhibition; HEK293 Gal4-DAX1 luciferase reporter, luminescence; inhibition, % at 6.75 µM; 340,000 compounds, 0.99% hits;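 active = inhibition above the mean over all tested compounds plus 3 SD, cut at about 4.2% in these data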;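 note: 0% = DAX1-transfected cells with DMSO and 100% = empty-vector control cells with DMSO; inhibition shows as a rise in luminescence from relieved DAX1 repression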
Target sequence (P51843 207-470 limits assumed): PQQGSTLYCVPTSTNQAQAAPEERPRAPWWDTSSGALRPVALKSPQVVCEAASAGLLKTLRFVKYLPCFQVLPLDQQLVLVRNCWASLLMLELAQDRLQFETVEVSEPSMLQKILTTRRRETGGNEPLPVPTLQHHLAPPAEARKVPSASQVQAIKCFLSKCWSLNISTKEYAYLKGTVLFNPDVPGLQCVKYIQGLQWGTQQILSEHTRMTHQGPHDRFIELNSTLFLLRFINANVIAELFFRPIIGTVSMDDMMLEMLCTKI
LXR ag – activates human LXR-beta, counter-screen for hcDAF-12 agonists. activation, % at 6.8 µM. 3,400 tested, under 10 active. shares compounds with hcDAF-12 act. HEK293 Gal4-LXR tk-luc reporter, luminescence, 24 h; normalized: DMSO 0%, positive control 100%;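 active = mean percent activation of the reporter above a cutoff set as the average over tested compounds plus their standard deviation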
hcDAF12 conf – hcDAF-12 agonism, confirmation assay. shares compounds with hcDAF-12 act. HEK293 hcDAF-12 lit1-tk-luc reporter, luminescence; % of Δ7-dafachronic acid response. activation, % at 6.8 µM. 3,400 compounds, 61% hits. AID 743032;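 active = mean activation across triplicate tests above the threshold derived from the earlier primary screen, cut at about 5.5% in these data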;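 note: 0% = DMSO only wells and 100% = 3 µM Δ7-dafachronic acid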
The depositor's hits bear a star; · = no result shown.

SMILES	hcDAF-12 act	hgDAF12 agonist	DAX1 inh-1	GAA850 FXN act	ssDAF-12 act	DAX1 inh-2	LXR ag	hcDAF12 conf
COC(=O)C1=C(C)N(Cc2ccc(C(F)(F)F)cc2)C(=NCc2ccccc2)NC1c1ccc(C(F)(F)F)cc1 (configuration not stated)	1.6	1.7	0.6	·	-1.1	·	·	·
Cc1ccc2c(c1)Sc1c(ccc3ccccc13)N2	13.9*	20.8*	3.2	2.0	3.2*	4.8*	1.1	8.0*
CCOC(=O)[C@]12CCCC3=C1N(CCC3)C(=O)[C@@H](CC(=O)N1CCOCC1)C2	2.2	-1.5	-0.5	·	-0.7	·	·	·
Cc1ccc(C(=O)CC(SCC(=O)O)c2ccc([N+](=O)[O-])cc2)cc1 (configuration not stated)	0.7	0.8	0.6	3.0	-1.0	-1.9	·	·
C#CCN1C(C(=O)OC)CN(CCCCCC)CCS1(=O)=O (configuration not stated)	0.0	-0.8	-1.0	·	-0.3	·	·	·
CCOc1ccc(S(=O)(=O)NC2=NCCCCC2)cc1	-0.7	0.0	1.2	0.6	-1.3	-0.8	·	·
CCOC(=O)/C=C/c1cnn(-c2ccccc2)c1	2.0	7.4	1.5	4.1	0.2	0.8	·	·
FC(F)(F)c1ccc(Cn2ccc3ccc(-c4ccc5ccn(Cc6ccc(C(F)(F)F)cc6)c5c4)cc32)cc1	0.2	3.9	-0.6	·	-0.8	·	·	·
Cc1c(C(=O)NC2CCCCC2)oc2ccc(F)cc12	18.5*	10.5*	0.7	3.7	0.8	3.7	0.7	8.3*
O=C(O)c1ccccc1-c1noc(-c2ccccc2F)n1	7.3*	11.8*	·	·	0.2	·	0.5	4.9
O=C(CSc1nnc(-c2ccccc2)n1-c1ccc(Cl)cc1)Nc1cccc2ccccc12	-2.8	1.3	-0.6	·	-0.9	·	·	·
O=C1c2cccc3cc([N+](=O)[O-])cc(c23)C(=O)N1CCN1CCCC1	44.5*	-0.8	-1.8	-5.5	7.1*	1.7	1.5	16.7*
Cc1[nH]c2ccccc2c1/C=N/Nc1nc(Nc2ccc(F)cc2)nc(N2CCOCC2)n1	6.8*	3.4	0.6	0.0	-0.4	1.6	-0.3	2.4
O=C(CSc1nc2cc(Cl)ccc2s1)c1ccco1	9.7*	3.3	2.5	4.9	0.1	2.3	0.1	3.4
CC(=NN1CCN(c2ccccn2)CC1)c1ccccc1O	-1.7	3.7	0.3	·	-0.8	·	·	·
O=C(Nc1ccc2c(c1)OCCO2)C(c1ccncc1)n1c(=O)c(-c2cc3ccccc3[nH]2)nc2ccccc21 (configuration not stated)	8.8*	12.1*	2.6	·	1.6*	·	1.1	15.0*
COC(=O)[C@]12C[C@H](CC(=O)NCc3cccc4ccccc34)C(=O)N(Cc3ccc4c(c3)OCO4)C1=C[C@H](C(C)C)O[C@@H]2C1CC1	-1.1	-1.8	0.0	·	-1.5	·	·	·
C#CCn1c2ccccc2c2nc3ccccc3nc21	7.1*	9.4	1.7	6.2	0.7	2.1	0.8	4.7
CC(C)c1ccc(Nc2nc(CC(=O)O)cs2)cc1	9.4*	21.8*	3.0	6.5	0.6	2.6	1.1	6.0*
COC(=O)c1cn(-c2nc3ccccc3s2)nn1	7.8*	-0.2	0.1	·	0.1	·	0.1	2.8
CCOc1ncccc1-c1nc(-c2cccs2)no1	9.8*	4.1	-0.1	4.2	0.4	1.7	0.3	9.2*
O=C(c1cccc(F)c1)N1CCCC(c2nc(-c3cccs3)no2)C1 (configuration not stated)	-2.2	-0.7	-0.3	·	-0.8	·	·	·
COC(=O)c1sc(-c2ccc(C(C)(C)C)cc2)cc1NC(=O)c1ccccc1C(=O)O	6.8*	12.1*	2.4	5.9	1.5*	3.2	-0.1	-0.3
CCCCOC(=O)Nc1ccc(N(C)C)cc1	7.2*	11.3*	4.4*	2.9	0.6	1.5	1.1	5.8*
COc1ccc(CNS(=O)(=O)CC2NCc3ccc(C)cc32)cc1 (configuration not stated)	1.3	-1.1	-0.4	·	-1.0	·	·	·
SMILES	hcDAF-12 act	hgDAF12 agonist	DAX1 inh-1	GAA850 FXN act	ssDAF-12 act	DAX1 inh-2	LXR ag	hcDAF12 conf
C(=N\NC1=Nc2cccc3cccc1c23)/c1ccccn1	8.6*	10.1	3.5	-0.9	0.5	5.3*	0.6	10.3*
O=C(COc1ccccc1)NC(=S)N1CCc2ccccc21	4.1	8.2	1.1	3.1	-0.1	-0.5	·	·
COc1ccccc1N(Cc1ccccc1)S(=O)(=O)c1cccc(C(=O)Nc2ccc(C(C)=O)cc2)c1	11.5*	8.0	0.6	5.3	0.0	1.2	-0.2	2.6
c1cncc(Nc2nc(-c3cccnc3)cs2)c1	7.2*	6.9	-0.9	5.0	-1.1	1.5	-0.1	2.2
C/C(=N\NC(=S)Nc1ccc(C)c(C)c1)c1ccc(N2CCOCC2)cc1	6.9*	3.4	0.1	1.7	-0.2	0.2	-0.2	2.3
CC12CCC(C(=O)N3CCOCC3)([C@H](Br)C1=O)C2(C)C (some centres not stated)	0.0	0.0	0.5	1.2	-1.5	·	·	·
Cc1onc(-c2c(Cl)cccc2Cl)c1NC(=O)N1CCSCC1	8.0*	10.6*	3.5	0.9	1.8*	4.2*	-0.2	0.3
CCOC(=O)C1=C(CSc2nc(CC)c(C)cc2C#N)OC(N)=C(C#N)C1c1ccccc1 (configuration not stated)	2.4	0.6	0.8	1.3	-0.7	-0.2	·	·
COC(=O)C1CN(Cc2cn(Cc3ccc(C)cc3)nn2)CCS(=O)(=O)N1Cc1ccc(C)cc1 (configuration not stated)	-1.1	-4.1	-1.5	·	-1.5	·	·	·
O=C(NCc1ccco1)C1CCCN(S(=O)(=O)c2cccs2)C1 (configuration not stated)	-1.5	2.1	-0.8	·	-0.4	·	·	·
CN(C(=O)COc1cc(=O)n(C)c2ccccc12)c1ccc(Br)cc1	6.8*	0.6	-0.3	2.6	0.4	0.6	-0.1	2.8
CCOc1ccc(NC(=O)c2cc3ccccc3cc2OC)cc1	7.0*	7.5	-0.3	0.3	0.0	6.3*	0.6	6.1*
c1ccc2c(c1)CCCN2Cc1nnc2n1CCCCC2	7.7*	2.0	1.0	2.0	1.0*	-0.4	-0.2	4.3
CC(=O)c1sc(N/N=C/c2cccc(O)c2)nc1C	7.1*	11.6*	-0.1	-0.5	-0.4	-0.1	1.0	4.7
O=C(Nc1ccccc1N1CCCC1)c1cc2ccccc2o1	7.5*	12.2*	1.6	0.6	1.9*	1.5	0.1	6.7*
CC(=O)Nc1ccc(-c2ccnc3c2CC(C(=O)NCC2CC2)O3)cc1 (configuration not stated)	0.4	-0.7	0.9	-4.9	-1.4	·	·	·
Cc1cc(-c2ccccc2)nc2oc(C(=O)NN)c(N)c12	6.6*	-1.0	-0.7	2.0	1.2*	-0.5	-0.2	4.0
